Laboratory results: PubChem BioAssay (NCI)
The panel holds about 79,000 compounds, 15% with a hit somewhere; the sample as a whole holds those more often. Activity calls are given as the source filed them. Rule as the data show it: active = growth inhibition above about 70%; inactive = the rest.

Assays:
[1] = NCI Yeast Anticancer Drug Screen. Data for the wt1 strain (AID 149);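 also: 0% = growth of vehicle-treated wt1 cultures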; conditions: S. cerevisiae wt1 strain (SPY 50644) growth inhibition, hits give high values
Outline: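 Vehicle-normalised growth inhibition; strain wt1; compound exposure.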

[2] = NCI Yeast Anticancer Drug Screen. Data for the rad50EPP+ strain (AID 151);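 also: 0% = growth of vehicle-treated control cultures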; conditions: S. cerevisiae rad50 mutant strain, hits give high values
Outline: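 One strain with a rad50 alteration (rad50EPP+) was compound-treated, its growth then compared to that of vehicle controls.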

[3] = NCI Yeast Anticancer Drug Screen. Data for the mgt1 strain (AID 153); conditions: S. cerevisiae mgt1 mutant growth inhibition, hits give high values
Outline: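 After exposure of the mgt1 yeast mutant to compound, growth was measured and reported as inhibition compared with vehicle controls.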

[4] = NCI Yeast Anticancer Drug Screen. Data for the rad50 strain (AID 155);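 also: 0% = growth of vehicle-only cultures of the same strain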; conditions: S. cerevisiae rad50 strain growth inhibition, hits give high values
Outline: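 A DNA repair-deficient yeast mutant serves as the test organism; compound-induced growth inhibition is calculated against vehicle-treated cells.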

[5] = NCI Yeast Anticancer Drug Screen. Data for the mec2-1 strain (AID 157); conditions: S. cerevisiae mec2-1 strain, hits give high values
Outline: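 Test agents were screened against the mec2-1 yeast strain, with defined DNA repair or cell cycle alteration. Growth was scored as inhibition against vehicle-only controls.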

[6] = NCI Yeast Anticancer Drug Screen. Data for the rad14 strain (AID 159);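 also: 0% = growth of vehicle-treated control cultures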; conditions: S. cerevisiae rad14 strain growth inhibition, hits give high values
Outline: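 Vehicle-treated cultures served as the baseline for growth inhibition of a DNA repair-mutant yeast strain exposed to each compound.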

[7] = NCI Yeast Anticancer Drug Screen. Data for the sgs1 mgt1 strain (AID 161);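 also: 0% = growth of cultures given vehicle only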; conditions: S. cerevisiae sgs1 mgt1 strain, hits give high values
Outline: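 Read-out: growth inhibition vs vehicle controls. Cells: mutant yeast strain deficient in DNA damage repair.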

[8] = NCI Yeast Anticancer Drug Screen. Data for the CLN2oe strain (AID 163);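 also: 0% = growth of vehicle-only control cultures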; conditions: S. cerevisiae CLN2oe strain, hits give high values
Outline: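 Here, growth inhibition in a cell-cycle-altered yeast strain after compound exposure was quantified against vehicle control growth.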

[9] = NCI Yeast Anticancer Drug Screen. Data for the cln2 rad14 strain (AID 165);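 also: 0% = growth equal to vehicle treated cultures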; conditions: S. cerevisiae cln2 rad14 strain, hits give high values
Outline: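 Growth of compound-exposed yeast (cln2 rad14 genotype) measured and expressed as inhibition relative to vehicle.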

[10] = NCI Yeast Anticancer Drug Screen. Data for the bub3 strain (AID 167); conditions: S. cerevisiae bub3 mutant strain, hits give high values
Outline: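 Inhibition values come from growth of compound-treated mutant yeast normalised to vehicle-treated controls.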

[11] = NCI Yeast Anticancer Drug Screen. Data for the wt2 strain (AID 169);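 also: 0% = growth of vehicle-treated yeast cultures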; conditions: S. cerevisiae wt2 strain growth inhibition, hits give high values
Outline: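 Genetically defined yeast strains from a DNA-repair/cell-cycle panel were used. Compound-exposed yeast growth was measured, and the inhibition was calculated relative to vehicle treatment.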

[12] = NCI Yeast Anticancer Drug Screen. Data for the mlh1 strain (AID 171);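 also: 0% = growth of vehicle-treated control cultures of the same strain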; conditions: S. cerevisiae mlh1 strain growth inhibition, hits give high values
Outline: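 Here the genetically defined yeast mutant is grown with each compound, and the extent to which its growth falls below that of vehicle-exposed cells is reported.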

[13] = NCI Yeast Anticancer Drug Screen. Data for the mlh1 rad18 strain (AID 175); conditions: S. cerevisiae mlh1 rad18 strain growth inhibition, hits give high values
Outline: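 In this whole-cell yeast screen, a strain with altered DNA damage repair is challenged with compound, and its growth is measured against matched vehicle-treated controls.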

[14] = NCI Yeast Anticancer Drug Screen. Data for the rad18 strain (AID 177); conditions: S. cerevisiae rad18 mutant growth inhibition, hits give high values
Outline: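 Screen uses a yeast strain with a defined lesion in DNA damage repair; compound effect is read as loss of growth compared to untreated vehicle cultures.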

[15] = at 5.0 µM (retest, dose inferred, filed as 0.5)
[16] = at 50.0 µM (retest, dose inferred, filed as 5.0)

Measured: growth inhibition

c1ccc(N/N=C2\CC(c3ccccc3)Oc3ccccc32)cc1 (stereo not drawn)
inactive: [1]; at 1.2 µM -1% | [1]; at 3.7 µM 0% | [1]; at 11.0 µM -3% | [1]; at 33.0 µM -2% | [1]; at 100.0 µM -2% | [2]; at 1.2 µM 19% | [2]; at 3.7 µM 33% | [2]; at 11.0 µM 47% | [2]; at 33.0 µM 64% | [2]; at 100.0 µM 50% | [3]; at 1.2 µM -3% | [3]; at 3.7 µM -1% | [3]; at 11.0 µM 6% | [3]; at 33.0 µM 11% | [3]; at 100.0 µM 22% | [4]; at 1.2 µM 4% | [4]; at 3.7 µM 11% | [4]; [15] 5% | [4]; at 11.0 µM 1% | [4]; at 33.0 µM 32% | [4]; [16] 8% | [4]; at 100.0 µM 28% | [5]; at 1.2 µM 1% | [5]; at 3.7 µM 4% | [5]; [15] -2% | [5]; at 11.0 µM 9% | [5]; at 33.0 µM 14% | [5]; [16] 23% | [5]; at 50.0 µM 31.4% | [5]; at 100.0 µM 13% | [6]; at 1.2 µM 0% | [6]; at 3.7 µM 4% | [6]; at 11.0 µM 10% | [6]; at 33.0 µM 52% | [7]; [15] -5% | [7]; [16] 26% | [8]; at 1.2 µM 0% | [8]; at 3.7 µM 1% | [8]; at 11.0 µM 1% | [8]; at 33.0 µM 12% | [8]; at 100.0 µM 17% | [9]; [15] -5% | [9]; [16] 4% | [9]; at 50.0 µM 30.6% | [10]; at 1.2 µM 1% | [10]; at 3.7 µM 4% | [10]; [15] -24% | [10]; at 11.0 µM 15% | [10]; at 33.0 µM 39% | [10]; [16] 27% | [10]; at 50.0 µM 53% | [10]; at 100.0 µM 39% | [11]; at 1.2 µM 0% | [11]; at 3.7 µM -4% | [11]; at 11.0 µM 5% | [11]; at 33.0 µM 21% | [11]; at 100.0 µM 29% | [12]; at 1.2 µM 1% | [12]; at 3.7 µM 0% | [12]; at 11.0 µM 4% | [12]; at 33.0 µM 6% | [12]; at 100.0 µM 3% | [13]; [15] -26% | [13]; [16] 50% | [14]; at 1.2 µM 6% | [14]; at 3.7 µM 14% | [14]; at 11.0 µM 20% | [14]; at 33.0 µM 33% | [14]; at 100.0 µM 49%
active: [4]; at 50.0 µM 71.2% | [6]; at 100.0 µM 72% | [7]; at 50.0 µM 74% | [13]; at 50.0 µM 72.5%

CC(C)c1ccc(C2NC(=S)NC3=C2c2ccccc2C3=O)cc1 (stereo not drawn)
active: [4]; at 50.0 µM 86.8% | [7]; at 50.0 µM 78% | [10]; at 33.0 µM 81% | [10]; [16] 87% | [10]; at 50.0 µM 89.7% | [10]; at 100.0 µM 88%
inactive: [1]; at 1.2 µM 16% | [1]; at 3.7 µM 6% | [1]; at 11.0 µM 18% | [1]; at 33.0 µM 17% | [1]; at 100.0 µM 17% | [2]; at 1.2 µM 23% | [2]; at 3.7 µM 21% | [2]; at 11.0 µM 16% | [2]; at 33.0 µM 15% | [2]; at 100.0 µM 3% | [3]; at 1.2 µM 3% | [3]; at 3.7 µM -4% | [3]; at 11.0 µM 7% | [3]; at 33.0 µM 19% | [3]; at 100.0 µM 50% | [4]; at 1.2 µM 24% | [4]; at 3.7 µM 24% | [4]; [15] 22% | [4]; at 11.0 µM 27% | [4]; at 33.0 µM 32% | [4]; [16] 31% | [4]; at 100.0 µM 54% | [5]; at 1.2 µM 17% | [5]; at 3.7 µM 11% | [5]; [15] -8% | [5]; at 11.0 µM -7% | [5]; at 33.0 µM 9% | [5]; [16] -11% | [5]; at 50.0 µM 64.1% | [5]; at 100.0 µM 28% | [6]; at 1.2 µM -8% | [6]; at 3.7 µM -14% | [6]; at 11.0 µM -18% | [6]; at 33.0 µM -20% | [6]; at 100.0 µM 11% | [7]; [15] 43% | [7]; [16] 24% | [8]; at 1.2 µM -9% | [8]; at 3.7 µM -5% | [8]; at 11.0 µM -5% | [8]; at 33.0 µM -8% | [8]; at 100.0 µM 18% | [9]; [15] -9% | [9]; [16] 26% | [9]; at 50.0 µM 66.8% | [10]; at 1.2 µM -3% | [10]; at 3.7 µM 4% | [10]; [15] -25% | [10]; at 11.0 µM 27% | [11]; at 1.2 µM 0% | [11]; at 3.7 µM 1% | [11]; at 11.0 µM 14% | [11]; at 33.0 µM 22% | [11]; at 100.0 µM 41%
